# Screening results deposited in PubChem by Broad Institute.
# This is one part of a sample in which hits are shown more often than they occur.
# IDE exosite FP: exo-site inhibitors of human insulin-degrading enzyme; P14735; purified IDE, FL-6b probe fluorescence polarization; hits give low values; z-score at 20 µM; 17,000 compounds, 6.3% hits;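 active = z-score of -3 or lower, meaning strong loss of probe binding signal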;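 note: His-tagged human IDE residues 42-1019 made in E. coli with 30 nM FL-6b probe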
# * marks the source's active call; other numbers are inactive results; ! = a repeat was not active.
SMILES,IDE exosite FP
COc1ccccc1-c1ccc([C@H]2[C@@H](CO)N(C(=O)C3CC3)[C@H]2C#N)cc1,-1.65
CC(C)NC(=O)N1CC(=O)N2[C@H](CO)[C@@H](c3ccc(/C=C/c4ccccc4)cc3)[C@@H]2C1,-3.31*
CCC(=O)N1CC(=O)N2[C@H](CO)[C@H](c3ccc(C#CCc4ccccc4)cc3)[C@@H]2C1,-5.83*
O=C(c1ccc(F)cc1)N1CC(=O)N2[C@H](C1)[C@@H](c1ccc(-c3ccccc3)cc1)[C@@H]2CO,0.133
O=C(Cc1ccccn1)N1CC(=O)N2[C@H](CO)[C@H](c3ccc(C#CC4CCCCC4)cc3)[C@@H]2C1,-0.628
CCCC#Cc1ccc([C@@H]2[C@@H](CO)N3CCCCN(S(C)(=O)=O)C[C@H]23)cc1,2.15
CN(C[C@H]1[C@H](c2ccccc2)[C@@H](CO)N1CC1CC1)C(=O)c1ccc(F)cc1,-0.127
C/C=C/c1ccc([C@@H]2[C@H]3CN(Cc4ccc(C)cc4)CC(=O)N3[C@H]2CO)cc1,1.96
CC(C)C(=O)Nc1ccc2c(c1)C(=O)N(C)[C@H]1CC[C@@H](CC(=O)NCCc3ccccc3)O[C@H]1CO2,-0.177
O=C(C1CCOCC1)N1CC(=O)N2[C@H](CO)[C@H](c3ccc(-c4cccnc4)cc3)[C@H]2C1,-1.69
COc1ccccc1-c1ccc([C@@H]2[C@@H](CO)N3CCCCN(C(=O)CN4CCOCC4)C[C@H]23)cc1,1.85
CC(=O)N1[C@H](CO)[C@H](c2ccc(-c3ccccc3)cc2)[C@@H]1CNC(=O)NC(C)C,0.917
C/C=C/c1ccc([C@@H]2[C@@H](CO)N(c3ncc(CC)s3)[C@H]2C#N)cc1,0.264
CC(C)CC#Cc1ccc([C@H]2[C@@H](CO)N3C(=O)CN(S(C)(=O)=O)C[C@H]23)cc1,3.53
CN(C)CC#Cc1ccc([C@@H]2[C@@H](CO)N3C(=O)CN(C(=O)c4cccc(F)c4)C[C@H]23)cc1,0.407
O=C(NC1CCCCC1)N1CC(=O)N2[C@@H](CO)[C@H](c3ccc(/C=C/c4ccccc4)cc3)[C@@H]2C1,-7.36*
O=C(c1ccc2c(c1)OCO2)N1CC(=O)N2[C@@H](CO)[C@@H](c3ccc(C#Cc4ccccc4)cc3)[C@@H]2C1,-5.21*
Cc1ccccc1S(=O)(=O)N1C[C@H](O)COC[C@@H]2O[C@H](CC(=O)N3CCCCC3)CC[C@H]21,-0.374
CCN1[C@@H]2c3ccc(-c4ccc(F)cc4)c(=O)n3C[C@H]1[C@H](CO)[C@H]2C(=O)Nc1nccs1,2.21
CO[C@H]1CN(C)C(=O)c2cc(NC(=O)c3ccc(Oc4ccccc4)cc3)ccc2OC[C@H](C)NC[C@H]1C,-14.2*!
N#C[C@@H]1[C@@H](c2ccc(-c3ccccc3)cc2)[C@H](CO)N1C(=O)Cc1ccccc1,3.89
COc1ccccc1C#Cc1ccc([C@H]2[C@H](C#N)N(C(=O)C3CCC3)[C@H]2CO)cc1,-8.07*
O=C(C1CCOCC1)N1CC(=O)N2[C@H](C1)[C@@H](c1ccc(C#CCc3ccccc3)cc1)[C@@H]2CO,-0.153
OC[C@H]1[C@H](c2ccc(/C=C/c3ccccc3)cc2)[C@H]2CN(Cc3cccnc3)CCCCN21,-1.86
COCCNC(=O)C[C@H]1CC[C@@H]2[C@@H](COc3ccc(NS(=O)(=O)c4ccc(Cl)cc4)cc3C(=O)N2C)O1,-0.503
SMILES,IDE exosite FP
N#C[C@H]1[C@H](c2ccc(-c3ccccc3F)cc2)[C@H](CO)N1C(=O)C1CC1,-2.39
COc1ccccc1NC(=O)N1CC(=O)N2[C@H](CO)[C@H](c3ccc(C#Cc4ccc(F)cc4)cc3)[C@@H]2C1,4.63
CO[C@H](CN(C)S(=O)(=O)c1cn(C)cn1)[C@H](C)CN(C(=O)Nc1ccc(C(F)(F)F)cc1)[C@H](C)CO,-0.416
Cc1ccccc1-c1ccc([C@H]2[C@H]3CN(S(=O)(=O)Cc4ccccc4)CCCCN3[C@H]2CO)cc1,1.74
CCC(=O)NC[C@@H]1[C@@H](c2ccccc2)[C@@H](CO)N1C(=O)C1CC1,4.06
COc1ccc(C#Cc2ccc([C@H]3[C@H](CO)N4C(=O)CN(C(=O)C5CCOCC5)C[C@@H]34)cc2)cc1,-1.15
O=C(Cc1ccccn1)N1CC[C@@H]2[C@H]1c1cc(-c3cccc(F)c3)ccc1N[C@@H]2CO,-0.128
N#C[C@@H]1[C@@H](c2ccc(-c3ccccc3F)cc2)[C@H](CO)N1C(=O)C1CCC1,2.1
COc1ccc(-c2ccc([C@@H]3[C@H]4CN(C(=O)C5CCC5)CC(=O)N4[C@H]3CO)cc2)cc1,3.08
CO[C@@H]1CC[C@@H]2CCN(C)C(=O)[C@@H](C)CN(C)C(=O)c3cc(C#N)ccc3OC[C@H]1O2,0.118
Cc1ccccc1-c1ccc([C@H]2[C@H]3CN(C(=O)CN4CCOCC4)CCCCN3[C@H]2CO)cc1,-2.21
Cc1cccc(-c2ccc([C@H]3[C@H](CO)N4CCCCN(C(=O)c5ccncc5)C[C@@H]34)cc2)c1,-1.39
C[C@@H](NC(=O)C[C@@H]1CC[C@@H]2[C@H](COC[C@H](O)CN2Cc2ccc(C(F)(F)F)cc2)O1)c1ccccc1,-0.195
COCC(=O)N1CCCCN2[C@H](CO)[C@@H](c3ccc(-c4ccc(OC)cc4)cc3)[C@H]2C1,-1.32
C[C@H]1CN([C@@H](C)CO)C(=O)CCCn2nncc2CO[C@H]1CN(C)S(=O)(=O)c1cn(C)cn1,-0.901
CN(C)CC#Cc1ccc([C@H]2[C@H]3CN(C(=O)c4ccc5c(c4)OCO5)CCCCN3[C@H]2CO)cc1,3.47
O=C(Cc1cccnc1)N1CC(=O)N2[C@@H](CO)[C@@H](c3ccc(C#CC4CC4)cc3)[C@@H]2C1,-1.12
CCC(=O)N1CC(=O)N2[C@H](CO)[C@H](c3ccc(C#Cc4cccc(OC)c4)cc3)[C@H]2C1,-9.77*
CCCC#Cc1ccc([C@@H]2[C@H](CO)N3CCCCN(Cc4cccnc4)C[C@@H]23)cc1,0.859
C[C@@H]1CC=CC[C@@H](c2ccc3c(c2)OCO3)NC(=O)[C@@H](C)N(C)C(=O)c2ccccc2O1 (mixture of isomers),-0.303
Cc1ccc(S(=O)(=O)N[C@@H]2C=C[C@@H](CC(=O)NCc3ccc(Cl)c(Cl)c3)O[C@H]2CO)cc1,-0.462
COc1cccc(S(=O)(=O)Nc2ccc3c(c2)C(=O)N(C)[C@H]2CC[C@H](CC(=O)NCC4CCCCC4)O[C@H]2CO3)c1,-1.36
COc1cccc(NC(=O)Nc2ccc3c(c2)C(=O)N(C)C[C@@H](OC)[C@H](C)CN[C@@H](C)CO3)c1,0.177
CO[C@H]1CN(C)C(=O)c2cc(NC(=O)c3ccc(Oc4ccccc4)cc3)ccc2OC[C@@H](C)NC[C@H]1C,-7.93*
COc1ccccc1-c1ccc([C@@H]2[C@@H](CO)N(C(=O)C3CCC3)[C@H]2C#N)cc1,-6.54*
SMILES,IDE exosite FP
CCC(=O)N1CC(=O)N2[C@H](CO)[C@H](c3ccc(-c4ccccc4F)cc3)[C@H]2C1,-7.42*
O=C(c1ccccn1)N1CC(=O)N2[C@@H](CO)[C@@H](c3ccc(C#Cc4ccccc4)cc3)[C@@H]2C1,-19.9*
COCC(=O)N1[C@@H](CO)[C@@H]2c3ccccc3NC[C@@H]21,2.78
COc1ccc2c3c([nH]c2c1)[C@H](CO)N(C(=O)Nc1ccc(F)cc1)CC31CCN(C(=O)Cc2ccncc2)CC1,1.21
COc1cccc(-c2ccc([C@H]3[C@@H](CO)N4C(=O)CN(C(=O)c5cccnc5)C[C@H]34)cc2)c1,-4.92*
COc1ccc(-c2ccc([C@H]3[C@H](C#N)N(C(=O)C4CC4)[C@H]3CO)cc2)cc1,-0.559
O=C(CN1CCOCC1)N1CC(=O)N2[C@H](CO)[C@@H](c3ccc(-c4cccc(F)c4)cc3)[C@H]2C1,1.21
